The results in this text go back to ChEMBL document CHEMBL2218924, “A broad activity screen in support of a chemogenomic map for kinase signalling research and drug discovery” (Biochem J, 2013).

Structures are written as SMILES.

As usually defined, the residual activity is the signal under treatment as a percentage of the control signal.

Assay [1] deals with T1, Ephrin type-A receptor 3 (Homo sapiens) (UniProt P29320).
T1 sequence (whole entry): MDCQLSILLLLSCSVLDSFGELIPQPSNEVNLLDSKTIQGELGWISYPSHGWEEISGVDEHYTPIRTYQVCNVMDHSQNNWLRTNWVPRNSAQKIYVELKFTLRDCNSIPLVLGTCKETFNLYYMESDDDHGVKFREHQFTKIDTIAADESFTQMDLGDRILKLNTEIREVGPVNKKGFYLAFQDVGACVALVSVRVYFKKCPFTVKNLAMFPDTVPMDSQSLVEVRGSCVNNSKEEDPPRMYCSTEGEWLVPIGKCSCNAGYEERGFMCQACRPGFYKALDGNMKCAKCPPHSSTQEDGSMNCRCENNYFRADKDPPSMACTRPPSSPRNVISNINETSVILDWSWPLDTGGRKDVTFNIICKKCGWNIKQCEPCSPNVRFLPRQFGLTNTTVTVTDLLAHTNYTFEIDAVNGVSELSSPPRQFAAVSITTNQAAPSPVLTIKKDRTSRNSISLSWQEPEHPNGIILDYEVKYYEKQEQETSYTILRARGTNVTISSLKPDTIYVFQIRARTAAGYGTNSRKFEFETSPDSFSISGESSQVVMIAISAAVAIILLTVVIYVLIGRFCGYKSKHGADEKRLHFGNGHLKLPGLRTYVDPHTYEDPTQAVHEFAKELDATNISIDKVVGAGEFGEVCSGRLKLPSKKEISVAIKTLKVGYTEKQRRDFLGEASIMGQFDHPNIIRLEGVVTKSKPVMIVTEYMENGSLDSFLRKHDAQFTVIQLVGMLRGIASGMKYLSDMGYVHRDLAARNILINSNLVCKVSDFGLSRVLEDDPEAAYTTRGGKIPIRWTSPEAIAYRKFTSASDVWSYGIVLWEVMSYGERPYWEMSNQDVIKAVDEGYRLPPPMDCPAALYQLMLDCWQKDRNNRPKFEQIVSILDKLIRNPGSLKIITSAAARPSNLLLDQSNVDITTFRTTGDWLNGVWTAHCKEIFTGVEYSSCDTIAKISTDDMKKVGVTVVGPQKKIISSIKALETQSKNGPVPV
The conditions noted are these: at 10 µM.

In assay [2] the target is Ephrin type-A receptor 4 (Homo sapiens) (UniProt P54764). The conditions noted are these: at 1 µM.
For assay [3] the target is unchanged. The conditions noted are these: at 10 µM.
For assay [4], the target named is Ephrin type-A receptor 5 (Homo sapiens) (UniProt P54756). The settings on record: at 1 µM.
Assay [5] shares this target. The conditions noted are these: at 10 µM.
Assay [6] deals with Ephrin type-A receptor 7 (Homo sapiens) (UniProt Q15375). The settings on record: at 1 µM.
The target is the same in assay [7]. The conditions noted are these: at 10 µM.
The target in assay [8] is T2, Ephrin type-A receptor 8 (Homo sapiens) (UniProt P29322).
T2 sequence (whole entry): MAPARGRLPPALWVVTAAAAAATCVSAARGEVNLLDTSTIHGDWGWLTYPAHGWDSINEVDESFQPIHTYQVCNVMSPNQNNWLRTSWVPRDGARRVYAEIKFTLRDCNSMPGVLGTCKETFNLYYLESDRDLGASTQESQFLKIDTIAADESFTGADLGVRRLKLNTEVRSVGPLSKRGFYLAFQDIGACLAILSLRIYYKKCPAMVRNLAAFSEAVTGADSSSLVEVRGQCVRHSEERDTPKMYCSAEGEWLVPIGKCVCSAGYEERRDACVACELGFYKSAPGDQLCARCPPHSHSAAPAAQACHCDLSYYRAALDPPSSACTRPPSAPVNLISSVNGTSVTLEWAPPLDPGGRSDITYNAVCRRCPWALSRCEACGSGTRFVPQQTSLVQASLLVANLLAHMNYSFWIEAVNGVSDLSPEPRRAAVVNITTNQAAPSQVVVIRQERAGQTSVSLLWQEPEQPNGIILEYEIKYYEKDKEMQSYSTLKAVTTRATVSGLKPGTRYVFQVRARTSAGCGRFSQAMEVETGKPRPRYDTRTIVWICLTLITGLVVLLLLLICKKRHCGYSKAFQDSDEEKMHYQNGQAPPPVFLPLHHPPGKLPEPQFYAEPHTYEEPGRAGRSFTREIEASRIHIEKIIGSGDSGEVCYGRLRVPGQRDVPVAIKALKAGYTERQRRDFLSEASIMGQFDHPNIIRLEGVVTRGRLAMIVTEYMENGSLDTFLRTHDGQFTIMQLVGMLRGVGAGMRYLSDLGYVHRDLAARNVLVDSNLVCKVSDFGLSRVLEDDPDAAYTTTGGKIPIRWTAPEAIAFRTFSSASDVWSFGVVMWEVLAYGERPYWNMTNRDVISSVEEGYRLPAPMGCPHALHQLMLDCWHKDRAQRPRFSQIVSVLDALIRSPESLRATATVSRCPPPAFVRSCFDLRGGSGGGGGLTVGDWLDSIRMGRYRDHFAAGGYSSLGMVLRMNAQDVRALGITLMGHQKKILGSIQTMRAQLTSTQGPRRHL
The settings on record: at 1 µM.

The target in assay [9] is T2, Ephrin type-A receptor 8 (Homo sapiens). The settings on record: at 10 µM.
In assay [10] the target is T3, Ephrin type-B receptor 1 (Homo sapiens) (UniProt P54762).
T3 sequence (whole entry): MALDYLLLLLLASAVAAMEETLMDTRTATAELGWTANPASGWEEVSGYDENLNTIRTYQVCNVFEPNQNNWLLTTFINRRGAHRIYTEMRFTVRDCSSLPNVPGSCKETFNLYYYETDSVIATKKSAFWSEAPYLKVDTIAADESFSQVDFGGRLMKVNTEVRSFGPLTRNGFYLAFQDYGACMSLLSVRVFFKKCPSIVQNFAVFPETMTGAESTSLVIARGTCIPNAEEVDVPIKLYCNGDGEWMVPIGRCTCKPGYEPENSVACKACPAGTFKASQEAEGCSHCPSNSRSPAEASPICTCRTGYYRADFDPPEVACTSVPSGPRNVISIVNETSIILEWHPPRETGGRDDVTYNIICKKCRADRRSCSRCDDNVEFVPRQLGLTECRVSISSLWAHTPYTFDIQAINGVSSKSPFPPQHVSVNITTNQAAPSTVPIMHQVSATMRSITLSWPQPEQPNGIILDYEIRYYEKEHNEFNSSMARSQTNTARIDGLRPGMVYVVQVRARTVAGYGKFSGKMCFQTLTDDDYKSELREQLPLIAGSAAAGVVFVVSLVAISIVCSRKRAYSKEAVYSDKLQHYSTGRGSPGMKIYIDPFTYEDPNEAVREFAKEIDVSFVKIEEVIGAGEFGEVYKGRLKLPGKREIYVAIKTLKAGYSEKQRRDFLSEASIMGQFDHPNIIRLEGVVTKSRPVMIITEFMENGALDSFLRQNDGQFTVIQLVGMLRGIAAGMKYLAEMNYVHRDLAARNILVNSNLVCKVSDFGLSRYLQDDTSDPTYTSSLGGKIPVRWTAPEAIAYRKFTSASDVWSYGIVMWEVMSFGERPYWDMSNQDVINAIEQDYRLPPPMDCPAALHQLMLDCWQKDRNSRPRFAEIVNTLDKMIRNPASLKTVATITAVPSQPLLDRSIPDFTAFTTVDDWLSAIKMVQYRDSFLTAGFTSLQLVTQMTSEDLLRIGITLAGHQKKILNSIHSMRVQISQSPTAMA
The conditions noted are these: at 1 µM.

Sequence of Ephrin type-A receptor 7 (Homo sapiens) (Q15375 28-998 limits assumed): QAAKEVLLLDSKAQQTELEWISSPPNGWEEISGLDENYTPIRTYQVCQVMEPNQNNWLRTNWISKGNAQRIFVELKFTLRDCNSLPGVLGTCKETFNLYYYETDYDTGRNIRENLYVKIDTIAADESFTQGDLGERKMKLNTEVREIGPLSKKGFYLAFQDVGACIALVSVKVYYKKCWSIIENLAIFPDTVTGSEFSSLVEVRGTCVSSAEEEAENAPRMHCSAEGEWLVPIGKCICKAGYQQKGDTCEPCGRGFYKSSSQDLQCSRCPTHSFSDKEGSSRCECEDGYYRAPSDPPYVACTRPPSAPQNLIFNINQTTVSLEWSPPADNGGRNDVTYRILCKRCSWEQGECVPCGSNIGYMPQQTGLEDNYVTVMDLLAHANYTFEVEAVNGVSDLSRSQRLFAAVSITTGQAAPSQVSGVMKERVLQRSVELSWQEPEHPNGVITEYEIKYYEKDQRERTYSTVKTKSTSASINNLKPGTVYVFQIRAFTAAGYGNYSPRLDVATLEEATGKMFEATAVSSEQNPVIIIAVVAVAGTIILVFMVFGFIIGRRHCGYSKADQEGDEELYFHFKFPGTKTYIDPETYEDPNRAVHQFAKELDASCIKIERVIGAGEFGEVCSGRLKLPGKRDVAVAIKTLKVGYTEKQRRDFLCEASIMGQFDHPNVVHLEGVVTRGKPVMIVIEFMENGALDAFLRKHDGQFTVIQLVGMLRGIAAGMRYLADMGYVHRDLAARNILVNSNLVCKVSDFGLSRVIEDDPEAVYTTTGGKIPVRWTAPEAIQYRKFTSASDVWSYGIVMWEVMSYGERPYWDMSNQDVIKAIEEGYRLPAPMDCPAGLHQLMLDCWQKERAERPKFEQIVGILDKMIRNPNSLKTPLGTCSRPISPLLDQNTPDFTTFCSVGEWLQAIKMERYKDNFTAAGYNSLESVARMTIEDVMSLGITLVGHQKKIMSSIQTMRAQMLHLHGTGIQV
Sequence of Ephrin type-A receptor 4 (Homo sapiens) (P54764 whole entry): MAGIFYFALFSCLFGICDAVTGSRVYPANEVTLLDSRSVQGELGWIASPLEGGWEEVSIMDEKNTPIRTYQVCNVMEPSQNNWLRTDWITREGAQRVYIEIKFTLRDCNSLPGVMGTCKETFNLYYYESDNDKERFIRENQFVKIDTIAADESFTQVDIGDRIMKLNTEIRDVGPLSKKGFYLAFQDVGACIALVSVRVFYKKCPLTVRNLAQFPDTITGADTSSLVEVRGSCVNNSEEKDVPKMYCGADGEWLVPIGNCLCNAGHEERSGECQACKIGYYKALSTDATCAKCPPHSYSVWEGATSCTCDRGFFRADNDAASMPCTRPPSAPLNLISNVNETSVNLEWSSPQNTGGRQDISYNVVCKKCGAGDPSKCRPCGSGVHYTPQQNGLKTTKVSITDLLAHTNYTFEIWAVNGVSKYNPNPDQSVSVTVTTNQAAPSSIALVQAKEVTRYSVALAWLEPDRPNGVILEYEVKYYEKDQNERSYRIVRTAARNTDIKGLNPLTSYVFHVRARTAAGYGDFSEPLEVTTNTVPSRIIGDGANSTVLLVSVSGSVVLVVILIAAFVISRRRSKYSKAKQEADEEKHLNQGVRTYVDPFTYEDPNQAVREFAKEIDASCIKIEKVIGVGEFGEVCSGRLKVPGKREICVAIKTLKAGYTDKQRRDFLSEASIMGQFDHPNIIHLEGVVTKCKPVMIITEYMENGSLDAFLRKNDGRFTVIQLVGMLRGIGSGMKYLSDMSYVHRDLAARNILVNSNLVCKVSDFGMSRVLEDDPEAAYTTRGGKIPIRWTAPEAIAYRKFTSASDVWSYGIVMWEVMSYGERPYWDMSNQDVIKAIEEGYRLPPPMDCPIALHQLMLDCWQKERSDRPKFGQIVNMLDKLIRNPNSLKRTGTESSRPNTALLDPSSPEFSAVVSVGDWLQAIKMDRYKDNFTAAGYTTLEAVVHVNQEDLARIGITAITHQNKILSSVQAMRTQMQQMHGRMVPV
Sequence of Ephrin type-A receptor 5 (Homo sapiens) (P54756 whole entry): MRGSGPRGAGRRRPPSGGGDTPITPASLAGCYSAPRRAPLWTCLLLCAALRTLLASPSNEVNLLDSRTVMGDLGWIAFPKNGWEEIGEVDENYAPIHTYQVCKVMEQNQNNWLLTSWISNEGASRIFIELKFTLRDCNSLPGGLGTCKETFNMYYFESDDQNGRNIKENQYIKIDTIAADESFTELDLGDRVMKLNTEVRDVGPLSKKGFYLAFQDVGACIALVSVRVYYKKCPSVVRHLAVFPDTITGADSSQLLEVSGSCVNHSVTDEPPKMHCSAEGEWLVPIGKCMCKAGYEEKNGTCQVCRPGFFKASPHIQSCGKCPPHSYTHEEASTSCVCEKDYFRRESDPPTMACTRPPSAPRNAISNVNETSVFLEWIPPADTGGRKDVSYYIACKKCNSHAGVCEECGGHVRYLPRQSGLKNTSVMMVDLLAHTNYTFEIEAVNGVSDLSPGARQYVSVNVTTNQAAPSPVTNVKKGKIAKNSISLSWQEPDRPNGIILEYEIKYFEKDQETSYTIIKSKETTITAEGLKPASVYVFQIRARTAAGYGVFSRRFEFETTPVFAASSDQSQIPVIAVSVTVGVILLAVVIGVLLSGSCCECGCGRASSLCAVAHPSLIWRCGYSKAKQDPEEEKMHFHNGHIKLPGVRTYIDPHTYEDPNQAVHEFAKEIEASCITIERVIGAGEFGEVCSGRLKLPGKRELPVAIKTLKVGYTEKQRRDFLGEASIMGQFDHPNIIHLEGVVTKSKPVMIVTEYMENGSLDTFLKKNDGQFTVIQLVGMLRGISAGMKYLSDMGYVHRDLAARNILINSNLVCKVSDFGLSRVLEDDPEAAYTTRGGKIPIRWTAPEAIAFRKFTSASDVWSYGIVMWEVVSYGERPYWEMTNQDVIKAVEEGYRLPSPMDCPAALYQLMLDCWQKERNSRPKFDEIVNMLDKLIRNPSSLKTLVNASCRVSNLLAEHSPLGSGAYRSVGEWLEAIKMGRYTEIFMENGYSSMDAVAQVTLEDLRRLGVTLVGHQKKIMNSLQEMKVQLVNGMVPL

For the compound `CN(C)c1ccc(/C=C2\C(=O)Nc3ccccc32)cc1`, the residual activity was found to be 100% in assay [1]; 115% in assay [2]; 109% in assay [3]; 108% in assay [4]; 112% in assay [5]; 104% in assay [6]. Further, the residual activity in assay [7] turned out to be 89%; in assay [8] it was 102%; in [9], 98%; in [10], 100%.
